The record followed here is paper PMC7862700, “An all-to-all approach to the identification of sequence-specific readers for epigenetic DNA modifications on cytosine”.

Holding throughout (test): DAPPL (digital affinity profiling via proximity ligation, sequencing); 10 mM Tris-HCl pH 7.5, 50 mM NaCl, 1 mM DTT, 4% glycerol, room temperature, 30 min; GST-TFs on glutathione beads, 16-mer random dsDNA library, 0.1% formaldehyde crosslink after washing; high values mean tight binding
Holding throughout (details): protein: recombinant; tags: N-terminal GST; dsDNA, one strand shown

One assay deals with T1, ELK1 (Homo sapiens, UniProt P19419 1-428).
T1 sequence: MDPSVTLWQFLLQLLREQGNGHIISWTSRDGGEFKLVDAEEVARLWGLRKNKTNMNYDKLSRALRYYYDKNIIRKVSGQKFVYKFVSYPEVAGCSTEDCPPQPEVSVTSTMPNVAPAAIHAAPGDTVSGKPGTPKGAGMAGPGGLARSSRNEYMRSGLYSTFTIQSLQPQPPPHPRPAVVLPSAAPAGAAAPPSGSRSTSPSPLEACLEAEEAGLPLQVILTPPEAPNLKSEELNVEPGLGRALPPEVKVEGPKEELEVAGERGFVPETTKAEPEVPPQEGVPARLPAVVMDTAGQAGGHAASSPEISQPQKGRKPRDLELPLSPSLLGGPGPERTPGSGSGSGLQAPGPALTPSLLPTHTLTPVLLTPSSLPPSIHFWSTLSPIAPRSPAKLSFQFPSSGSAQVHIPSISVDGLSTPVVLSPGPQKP
The method in brief:
(§1)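 GST fusions of human transcription factors were expressed in yeast and captured with glutathione beads. Once given DNA barcodes and pooled alongside a tag-only sample, they were incubated for 30 min at room temperature with 200 nmole of a random double-stranded 16-mer DNA library in Tris/NaCl/DTT/glycerol buffer, then washed, crosslinked (0.1% formaldehyde), proximity-ligated, PCR-amplified and sequenced on an Illumina NextSeq500. The binding signal of each hexamer is its read frequency for a factor divided by its frequency for the tag-only sample.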

A further assay has as its target T2, GABPA (Homo sapiens, UniProt Q06546 1-454).
T2 sequence: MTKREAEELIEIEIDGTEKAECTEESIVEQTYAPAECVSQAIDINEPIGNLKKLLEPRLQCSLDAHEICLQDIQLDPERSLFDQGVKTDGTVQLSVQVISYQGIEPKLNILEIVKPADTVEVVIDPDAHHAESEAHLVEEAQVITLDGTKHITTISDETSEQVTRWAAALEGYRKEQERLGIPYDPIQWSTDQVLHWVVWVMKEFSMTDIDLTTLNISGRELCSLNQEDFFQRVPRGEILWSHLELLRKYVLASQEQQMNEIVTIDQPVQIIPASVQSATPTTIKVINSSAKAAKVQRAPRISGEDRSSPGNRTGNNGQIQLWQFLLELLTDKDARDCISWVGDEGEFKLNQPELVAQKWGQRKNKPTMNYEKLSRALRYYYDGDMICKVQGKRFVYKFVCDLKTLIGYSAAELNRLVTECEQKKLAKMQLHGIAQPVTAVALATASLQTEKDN
The method in brief: as §1

The target of another assay is T3, ERG (Homo sapiens, UniProt P11308 1-479).
T3 sequence: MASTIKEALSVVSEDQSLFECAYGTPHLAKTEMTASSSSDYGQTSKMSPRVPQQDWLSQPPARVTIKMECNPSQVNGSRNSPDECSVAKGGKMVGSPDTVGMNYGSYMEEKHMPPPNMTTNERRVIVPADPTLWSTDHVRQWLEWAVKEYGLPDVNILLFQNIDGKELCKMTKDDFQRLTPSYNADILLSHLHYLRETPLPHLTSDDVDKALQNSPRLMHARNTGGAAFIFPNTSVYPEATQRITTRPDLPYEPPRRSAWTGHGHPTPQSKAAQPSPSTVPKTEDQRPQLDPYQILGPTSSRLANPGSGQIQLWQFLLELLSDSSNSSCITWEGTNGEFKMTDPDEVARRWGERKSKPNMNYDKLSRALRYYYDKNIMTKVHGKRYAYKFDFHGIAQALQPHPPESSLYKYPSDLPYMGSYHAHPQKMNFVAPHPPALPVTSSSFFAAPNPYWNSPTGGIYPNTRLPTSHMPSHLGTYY
The method in brief: as §1

In the next assay the target is ELF1 (Homo sapiens, UniProt P32519 1-619). The method in brief: as §1
The next assay deals with SPI1 (Homo sapiens, UniProt P17947 1-270). The method in brief:
as §1

Another assay deals with SPIB (Homo sapiens, UniProt Q01892 1-262). The method in brief: as §1
A further assay addresses T4, FEV (Homo sapiens, UniProt Q99581 1-238).
T4 sequence: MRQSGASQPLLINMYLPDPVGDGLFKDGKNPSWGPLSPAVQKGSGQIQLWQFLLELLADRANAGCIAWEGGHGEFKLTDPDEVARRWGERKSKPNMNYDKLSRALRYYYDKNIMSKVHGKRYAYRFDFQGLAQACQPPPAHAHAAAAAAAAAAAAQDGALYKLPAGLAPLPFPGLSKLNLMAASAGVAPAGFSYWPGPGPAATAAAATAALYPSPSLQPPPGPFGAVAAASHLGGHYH
The method in brief:
as §1

Another assay concerns the target ETV5 (Homo sapiens, UniProt P41161 1-510). The method in brief: as §1
For the next assay, the target named is ELF4 (Homo sapiens, UniProt Q99607 1-663). The method in brief: as §1
Another assay concerns the target T5, ELK4 (Homo sapiens, UniProt P28324-2 1-405).
T5 sequence: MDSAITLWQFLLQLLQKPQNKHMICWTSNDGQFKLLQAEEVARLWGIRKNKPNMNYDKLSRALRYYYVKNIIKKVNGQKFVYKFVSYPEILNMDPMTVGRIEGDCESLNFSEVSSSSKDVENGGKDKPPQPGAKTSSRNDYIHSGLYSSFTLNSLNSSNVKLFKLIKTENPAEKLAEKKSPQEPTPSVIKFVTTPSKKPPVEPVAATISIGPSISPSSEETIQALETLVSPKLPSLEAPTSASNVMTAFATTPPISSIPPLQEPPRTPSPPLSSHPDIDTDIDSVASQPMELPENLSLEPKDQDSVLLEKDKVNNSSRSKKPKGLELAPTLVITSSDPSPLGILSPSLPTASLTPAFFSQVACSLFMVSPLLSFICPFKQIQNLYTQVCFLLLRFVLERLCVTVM
The method in brief: as §1

A further assay addresses T6, ETV2 (Homo sapiens, UniProt O00321 1-342).
T6 sequence: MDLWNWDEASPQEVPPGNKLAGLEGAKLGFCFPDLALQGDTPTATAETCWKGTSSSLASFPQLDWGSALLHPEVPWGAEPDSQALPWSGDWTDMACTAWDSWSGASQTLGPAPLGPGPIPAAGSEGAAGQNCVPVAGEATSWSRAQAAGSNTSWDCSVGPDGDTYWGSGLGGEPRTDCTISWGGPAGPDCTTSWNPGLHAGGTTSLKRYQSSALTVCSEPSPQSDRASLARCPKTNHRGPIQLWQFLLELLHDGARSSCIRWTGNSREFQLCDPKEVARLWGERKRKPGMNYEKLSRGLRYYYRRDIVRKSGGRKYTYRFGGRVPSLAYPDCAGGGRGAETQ
The method in brief:
as §1

The next assay has as its target T7, ELF3 (Homo sapiens, UniProt P78545 1-371).
T7 sequence: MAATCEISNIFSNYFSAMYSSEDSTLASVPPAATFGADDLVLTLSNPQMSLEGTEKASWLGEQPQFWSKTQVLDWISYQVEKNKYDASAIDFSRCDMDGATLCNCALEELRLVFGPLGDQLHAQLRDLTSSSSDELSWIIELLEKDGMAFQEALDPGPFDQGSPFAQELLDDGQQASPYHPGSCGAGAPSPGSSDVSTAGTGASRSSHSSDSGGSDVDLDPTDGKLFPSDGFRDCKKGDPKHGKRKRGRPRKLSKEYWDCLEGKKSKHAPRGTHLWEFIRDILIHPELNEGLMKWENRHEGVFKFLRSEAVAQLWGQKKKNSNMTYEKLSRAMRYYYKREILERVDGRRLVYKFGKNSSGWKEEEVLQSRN
The method in brief:
as §1

The target in another assay is ETV1 (Homo sapiens, UniProt P50549 1-477). The method in brief: as §1
For another assay, the target named is T8, ETV3L (Homo sapiens, UniProt Q6ZN32 1-361).
T8 sequence: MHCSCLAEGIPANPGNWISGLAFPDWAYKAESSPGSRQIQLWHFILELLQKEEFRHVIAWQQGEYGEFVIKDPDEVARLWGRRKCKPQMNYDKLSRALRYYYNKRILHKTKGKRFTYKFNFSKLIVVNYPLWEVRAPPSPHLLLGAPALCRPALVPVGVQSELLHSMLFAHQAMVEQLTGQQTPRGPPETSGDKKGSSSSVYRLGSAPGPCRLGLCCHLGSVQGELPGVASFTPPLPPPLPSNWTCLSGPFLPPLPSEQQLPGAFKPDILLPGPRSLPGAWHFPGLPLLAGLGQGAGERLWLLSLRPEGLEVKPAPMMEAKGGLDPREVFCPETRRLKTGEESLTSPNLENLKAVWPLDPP
The method in brief:
as §1

The target in another assay is T9, ETS2 (Homo sapiens, UniProt P15036 1-469).
T9 sequence: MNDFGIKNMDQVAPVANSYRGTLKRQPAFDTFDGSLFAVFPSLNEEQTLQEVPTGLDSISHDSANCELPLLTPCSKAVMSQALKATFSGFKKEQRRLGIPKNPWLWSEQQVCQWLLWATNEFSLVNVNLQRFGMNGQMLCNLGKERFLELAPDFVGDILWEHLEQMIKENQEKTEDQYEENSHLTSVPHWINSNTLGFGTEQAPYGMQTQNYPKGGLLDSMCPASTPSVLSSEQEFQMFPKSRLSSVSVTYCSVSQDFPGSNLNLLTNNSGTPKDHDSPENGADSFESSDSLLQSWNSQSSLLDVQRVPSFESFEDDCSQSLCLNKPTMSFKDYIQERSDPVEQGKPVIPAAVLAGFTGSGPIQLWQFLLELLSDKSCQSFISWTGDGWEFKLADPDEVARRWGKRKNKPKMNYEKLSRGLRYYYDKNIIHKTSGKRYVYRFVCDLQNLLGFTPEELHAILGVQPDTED
The method in brief:
as §1

The next assay has as its target T10, ETV7 (Homo sapiens, UniProt Q9Y603 1-341).
T10 sequence: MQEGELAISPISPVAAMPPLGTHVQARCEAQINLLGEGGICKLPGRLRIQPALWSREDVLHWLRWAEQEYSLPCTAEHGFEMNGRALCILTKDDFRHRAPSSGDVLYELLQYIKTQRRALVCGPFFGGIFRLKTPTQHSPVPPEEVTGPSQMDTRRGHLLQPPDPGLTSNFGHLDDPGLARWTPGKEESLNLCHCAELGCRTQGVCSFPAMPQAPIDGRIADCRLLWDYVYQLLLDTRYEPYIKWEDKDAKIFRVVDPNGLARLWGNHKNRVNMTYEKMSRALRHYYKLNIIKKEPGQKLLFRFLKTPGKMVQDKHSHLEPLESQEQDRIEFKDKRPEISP
The method in brief: as §1

Another assay addresses T11, ETV3 (Homo sapiens, UniProt P41162-2 1-143).
T11 sequence: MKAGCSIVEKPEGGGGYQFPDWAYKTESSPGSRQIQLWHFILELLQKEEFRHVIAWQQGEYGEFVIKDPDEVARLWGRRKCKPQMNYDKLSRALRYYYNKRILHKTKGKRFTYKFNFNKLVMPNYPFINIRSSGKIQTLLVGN
The method in brief: as §1

The next assay has as its target ETV6 (Homo sapiens, UniProt P41212 1-452). The method in brief:
as §1

Sequence of ETV5 (P41161 whole entry): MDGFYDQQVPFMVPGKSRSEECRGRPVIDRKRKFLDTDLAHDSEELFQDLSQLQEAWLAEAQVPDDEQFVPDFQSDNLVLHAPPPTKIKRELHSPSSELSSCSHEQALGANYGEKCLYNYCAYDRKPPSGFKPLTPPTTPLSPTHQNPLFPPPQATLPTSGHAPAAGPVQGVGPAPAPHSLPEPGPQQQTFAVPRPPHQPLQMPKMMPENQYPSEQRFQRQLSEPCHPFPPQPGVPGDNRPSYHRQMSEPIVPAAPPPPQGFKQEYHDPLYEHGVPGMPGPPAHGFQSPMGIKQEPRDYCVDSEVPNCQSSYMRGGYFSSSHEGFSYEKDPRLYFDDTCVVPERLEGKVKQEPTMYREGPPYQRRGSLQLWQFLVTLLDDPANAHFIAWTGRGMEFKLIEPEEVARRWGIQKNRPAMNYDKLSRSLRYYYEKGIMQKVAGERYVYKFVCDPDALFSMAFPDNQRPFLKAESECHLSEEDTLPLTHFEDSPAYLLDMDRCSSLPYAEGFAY
Sequence of ELF1 (P32519 whole entry): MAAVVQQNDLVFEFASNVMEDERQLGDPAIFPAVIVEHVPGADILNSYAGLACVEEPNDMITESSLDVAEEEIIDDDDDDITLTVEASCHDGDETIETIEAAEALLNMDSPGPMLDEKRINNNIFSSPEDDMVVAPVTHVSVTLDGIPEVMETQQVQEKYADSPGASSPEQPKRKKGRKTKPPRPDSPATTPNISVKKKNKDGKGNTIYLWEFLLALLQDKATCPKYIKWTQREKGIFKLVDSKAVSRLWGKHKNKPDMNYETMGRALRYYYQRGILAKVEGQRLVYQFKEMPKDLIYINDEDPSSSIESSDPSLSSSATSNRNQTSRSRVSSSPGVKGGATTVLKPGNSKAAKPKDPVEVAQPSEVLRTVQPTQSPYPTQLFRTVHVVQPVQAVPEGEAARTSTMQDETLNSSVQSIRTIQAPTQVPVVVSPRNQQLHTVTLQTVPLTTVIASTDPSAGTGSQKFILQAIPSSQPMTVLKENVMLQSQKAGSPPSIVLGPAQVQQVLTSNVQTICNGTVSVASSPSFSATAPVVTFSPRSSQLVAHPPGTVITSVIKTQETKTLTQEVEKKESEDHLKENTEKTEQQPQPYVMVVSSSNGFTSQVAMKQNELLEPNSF
Sequence of ETV1 (P50549 whole entry): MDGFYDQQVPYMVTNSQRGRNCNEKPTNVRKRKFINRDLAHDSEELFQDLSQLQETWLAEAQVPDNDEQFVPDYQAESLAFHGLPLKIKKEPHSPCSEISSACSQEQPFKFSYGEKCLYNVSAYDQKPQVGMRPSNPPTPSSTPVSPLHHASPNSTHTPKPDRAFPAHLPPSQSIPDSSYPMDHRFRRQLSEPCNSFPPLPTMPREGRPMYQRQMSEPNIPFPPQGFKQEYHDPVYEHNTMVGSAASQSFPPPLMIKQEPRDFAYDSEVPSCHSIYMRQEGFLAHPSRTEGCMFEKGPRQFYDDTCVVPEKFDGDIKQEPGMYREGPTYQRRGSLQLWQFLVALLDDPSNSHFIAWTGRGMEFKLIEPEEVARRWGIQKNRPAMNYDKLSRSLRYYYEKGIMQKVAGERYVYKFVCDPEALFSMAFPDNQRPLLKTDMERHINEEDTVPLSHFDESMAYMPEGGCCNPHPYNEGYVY
Sequence of SPIB (Q01892 whole entry): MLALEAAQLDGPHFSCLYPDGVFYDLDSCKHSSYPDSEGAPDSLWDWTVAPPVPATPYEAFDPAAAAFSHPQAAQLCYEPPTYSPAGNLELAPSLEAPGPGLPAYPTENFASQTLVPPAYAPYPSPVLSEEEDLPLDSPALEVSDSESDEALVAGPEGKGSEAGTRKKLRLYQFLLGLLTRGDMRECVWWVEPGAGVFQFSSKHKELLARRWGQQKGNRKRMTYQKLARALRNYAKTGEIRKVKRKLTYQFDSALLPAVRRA
Sequence of ELF4 (Q99607 whole entry): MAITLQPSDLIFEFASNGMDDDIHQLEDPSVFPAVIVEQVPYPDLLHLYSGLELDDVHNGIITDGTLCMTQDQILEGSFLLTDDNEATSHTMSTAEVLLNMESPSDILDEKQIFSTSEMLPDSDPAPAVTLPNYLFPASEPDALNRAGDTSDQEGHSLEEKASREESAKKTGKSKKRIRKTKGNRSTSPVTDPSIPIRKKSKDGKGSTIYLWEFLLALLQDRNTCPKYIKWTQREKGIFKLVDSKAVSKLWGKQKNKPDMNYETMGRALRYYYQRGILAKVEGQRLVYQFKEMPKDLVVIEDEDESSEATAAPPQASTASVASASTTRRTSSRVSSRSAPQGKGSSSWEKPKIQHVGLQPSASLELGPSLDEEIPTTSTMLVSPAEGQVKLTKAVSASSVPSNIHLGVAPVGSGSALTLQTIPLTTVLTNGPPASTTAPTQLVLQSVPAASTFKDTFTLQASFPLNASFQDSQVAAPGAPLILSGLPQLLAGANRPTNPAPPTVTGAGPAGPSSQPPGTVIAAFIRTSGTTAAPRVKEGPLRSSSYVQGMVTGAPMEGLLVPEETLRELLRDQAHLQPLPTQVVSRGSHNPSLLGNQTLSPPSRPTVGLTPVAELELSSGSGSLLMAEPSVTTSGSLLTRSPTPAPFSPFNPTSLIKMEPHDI
Sequence of ETV6 (P41212 whole entry): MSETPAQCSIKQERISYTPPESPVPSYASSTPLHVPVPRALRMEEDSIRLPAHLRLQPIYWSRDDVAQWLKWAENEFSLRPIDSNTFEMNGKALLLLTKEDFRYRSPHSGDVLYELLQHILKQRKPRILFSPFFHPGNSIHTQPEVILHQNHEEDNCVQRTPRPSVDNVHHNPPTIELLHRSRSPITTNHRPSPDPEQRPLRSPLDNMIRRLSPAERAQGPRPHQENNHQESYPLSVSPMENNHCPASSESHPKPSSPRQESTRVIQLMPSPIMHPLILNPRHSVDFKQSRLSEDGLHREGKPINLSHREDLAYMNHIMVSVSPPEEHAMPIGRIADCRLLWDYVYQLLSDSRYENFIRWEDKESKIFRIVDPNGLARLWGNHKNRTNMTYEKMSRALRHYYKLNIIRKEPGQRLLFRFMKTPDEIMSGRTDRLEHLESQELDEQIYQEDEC

Turning to GGTATC, the binding signal is 1.07 fold enrichment (6-mer frequency, TF over GST control) with ELK1; 1.06 fold enrichment (6-mer frequency, TF over GST control) in the assay with GABPA; 1.07 fold enrichment (6-mer frequency, TF over GST control) with ERG; 1.09 fold enrichment (6-mer frequency, TF over GST control) with ELF1; 1.02 fold enrichment (6-mer frequency, TF over GST control) with SPI1; 1.04 fold enrichment (6-mer frequency, TF over GST control) in the assay with SPIB. For the same sequence, the binding signal in the assay with FEV is 1.06 fold enrichment (6-mer frequency, TF over GST control); with ETV5 it was 1.06 fold enrichment (6-mer frequency, TF over GST control); with ELF4 it was 1.08 fold enrichment (6-mer frequency, TF over GST control); with ELK4, 1.13 fold enrichment (6-mer frequency, TF over GST control); in the assay with ETV2, 1.23 fold enrichment (6-mer frequency, TF over GST control); with ELF3, 1.23 fold enrichment (6-mer frequency, TF over GST control). In addition, the binding signal with ETV1 was 1.1 fold enrichment (6-mer frequency, TF over GST control); with ETV3L, 1.02 fold enrichment (6-mer frequency, TF over GST control); with ETS2, 1.01 fold enrichment (6-mer frequency, TF over GST control); in the assay with ETV7, 1.06 fold enrichment (6-mer frequency, TF over GST control); in the assay with ETV3 it was 1.04 fold enrichment (6-mer frequency, TF over GST control); with ETV6, 1.03 fold enrichment (6-mer frequency, TF over GST control).
